Screening data from PubChem BioAssay.
Shown are actives, neighbours in structure and some others; about 32% of the full set was active somewhere.
PostGolgi ctrl: growth inhibition of yeast control strain, primary screen, counter-screen for post-Golgi transport modulator project; efflux-deficient yeast background strain, growth absorbance A615, 16 h; inhibition, % at 10 µM; 98,000 compounds, 5% hits
PostGolgi yeast: phenotypic screen on post-Golgi transport, primary screen | post-Golgi transport phenotypic cell assay | AID 739, 2007 | 98,000 compounds, 0.9% hits | inhibition, % at 10 µM;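 note: yeast cells grown in 1536-well plates; yeast grown about 18 h at 30C before absorbance read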
CYP2C9 act: human CYP2C9 activators, primary screen, biochemical, luminescence | recombinant CYP2C9, luciferin-H conversion; active compounds read high; factor 1 = untreated enzyme, 0 = blocked | activation factor at 5 µM | 96,000 compounds, 1.4% hits | Cytochrome P450 2C9 (Homo sapiens), P11712 | AID 1024, 2008;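 active = activation factor of 2 or more for CYP2C9 at a 5 µM dose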;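 note: 0 = sulfaphenazole-blocked wells and 1 = vehicle-only wells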
CYP2C9 inhib: blockers of cytochrome P450 2C9 activity – biochemical, luminescence, ADME assay, primary screen | P11712 | CYP2C9 Supersomes, luciferin-H conversion | inhibition, % at 5 µM | 96,000 compounds, 20% hits | AID 777, 2007;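 active = blocking of liver enzyme CYP2C9 beyond about 50% at 5 µM, limit read from the data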
CYP2C19 act: human CYP2C19 activators, primary screen, biochemical, luminescence; Cytochrome P450 2C19 (Homo sapiens), P33261; recombinant CYP2C19, luciferin-H EGE luminescence; active compounds read high; 0 = fully inhibited enzyme, 1 = untreated enzyme; activation factor at 5 µM; 96,000 tested, under 10 active;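 active = activation factor of at least 2 at 5 µM in the primary screen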;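 note: 0 = wells with 2.5 mM tranylcypromine and 1 = vehicle-only wells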
Target sequence (P33261 whole entry, looked up): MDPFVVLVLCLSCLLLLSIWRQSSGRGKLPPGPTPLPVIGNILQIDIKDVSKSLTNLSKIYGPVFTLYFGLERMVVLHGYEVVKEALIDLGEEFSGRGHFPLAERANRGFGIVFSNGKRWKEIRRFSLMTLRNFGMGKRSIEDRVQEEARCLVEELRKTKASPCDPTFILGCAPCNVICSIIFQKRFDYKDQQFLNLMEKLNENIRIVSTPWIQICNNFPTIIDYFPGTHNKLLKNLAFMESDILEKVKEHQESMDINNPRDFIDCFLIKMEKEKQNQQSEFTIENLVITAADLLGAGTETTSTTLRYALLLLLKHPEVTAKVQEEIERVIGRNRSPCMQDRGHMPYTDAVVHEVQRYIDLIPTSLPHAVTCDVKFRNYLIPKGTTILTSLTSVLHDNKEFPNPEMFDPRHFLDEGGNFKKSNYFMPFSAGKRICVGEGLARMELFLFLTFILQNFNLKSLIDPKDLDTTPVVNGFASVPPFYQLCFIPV
CYP2C19 inh: blockers of cytochrome P450 2C19 activity – biochemical, luminescence, ADME assay, primary screen. P33261. CYP2C19 Supersomes, luciferin-H EGE luminescence, 30 min. inhibition, % at 5 µM. 96,000 compounds, 21% hits. AID 778, 2007;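 active = CYP2C19 inhibition above a set limit at 5 µM in the primary screen, cut at about 50% in these data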;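 note: plate controls were negative control wells for no effect and 2.5 mM tranylcypromine positive control for full effect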
* marks the source's active call; other numbers are inactive results; · = not tested or not shown. Cut-off read from the data, not from the text of the source, unless noted: active = inhibition above about 30%; inactive = the rest.

SMILES	PostGolgi ctrl	PostGolgi yeast	CYP2C9 act	CYP2C9 inhib	CYP2C19 act	CYP2C19 inh
CCOC(=O)c1c(N)nn(C(=O)C(C)C)c1-c1ccc(OC)cc1	13.2	2.9	0.7	29.7	0.8	19.6
O=C(Nn1c(=O)[nH]c2ccccc2c1=O)c1ccco1	25.3	5.0	0.9	11.1	1.1	-13.9
COc1cc(C)c(C(C)C)cc1S(=O)(=O)N1CCN(C)CC1	4.2	-2.0	1.5	-54.4	1	3.9
CCOc1ccc(N=c2scc(-c3ccccc3)n2CCO)cc1	3.3	-3.5	0.5	48.3	0.3	68.2*
CC(=O)c1nn(-c2cccc(Br)c2)cc1C(=O)c1ccc(C)cc1	-5.6	2.3	0.4	60.8*	1	-3.8
CC(C)(C)c1nnc(NC(=O)C2CCN(c3ncccn3)CC2)s1	7.7	-0.2	0.9	10.6	1.2	-17.0
COc1ccc(OC)c(-n2nnnc2SCC(=O)Nc2nc(C)c(C)s2)c1	-2.8	-4.6	0.9	7.0	0.7	30.7
CCN(CC)c1ccc(SS(=O)(=O)O)cc1	-4.4	1.3	1.1	-8.7	1.1	-11.6
Cc1ccc(C(=O)N(c2ccccc2)C2CC(C)N(C(=O)c3ccco3)c3ccccc32)cc1 (stereo not given)	5.7	7.8	0.1	94.1*	0.5	52.0*
O=C(c1ccc(COc2ccccc2Cl)o1)N1CCN(Cc2ccc3c(c2)OCO3)CC1	26.6	-5.0	0.1	86.7*	0.3	71.8*
Cc1ccc(S(=O)(=O)/C(C#N)=C/c2c(N3CCN(C)CC3)nc3ccccn3c2=O)cc1	4.5	4.8	0.2	80.7*	0.8	16.9
O=C(COC(=O)CCNS(=O)(=O)c1ccc2c(c1)OCCO2)NC1CCCc2ccccc21 (stereo not given)	0.6	-2.3	1.2	-18.5	0.4	62.0*
CCOc1ccc(N(CC(=O)Nc2ccc(OC)cc2)S(=O)(=O)c2c(C)noc2C)cc1	-8.2	-8.1	0.9	7.9	0.9	6.6
COc1ccc(C)cc1S(=O)(=O)Nc1cccc(SC)c1	20.1	4.7	0.8	22.1	0.8	20.7
O=C(c1cc2ccccn2n1)N1CCN(Cc2ccccc2)CC1	-1.8	-0.2	1.3	-31.6	0	95.8*
O=C(COC(=O)CC1CC2CCC1C2)NC(=O)NCc1ccco1 (stereo not given)	4.7	-0.3	0.3	69.5*	0.4	63.4*
CCc1nnc(NC(=O)CSc2nc(C3CCCCC3)nc3ccccc23)s1	-6.8	-2.9	0.9	14.8	0.9	5.3
COC(=O)CN(c1ccc(OC)cc1)S(=O)(=O)c1c(C)noc1C	33.1*	0.9	0.9	9.8	0.5	46.3
Cc1cccc(C)c1NC(=O)C(c1ccccc1)N1CCC1=O (stereo not given)	-11.2	-7.6	1.1	-13.8	1.1	-5.4
CCCCc1ccc(/C=C2\C(=O)c3ccccc3C(O)=C2C(=O)OCC)cc1	13.9	-13.6	0.1	90.2*	0.3	67.0*
CCSC1=C(C#N)C(c2ccccc2C)CC(=O)N1 (stereo not given)	5.5	0.3	0.9	7.7	0.8	21.5
O=C(Cn1cc2c(n1)CCCC2)N1CCc2ccccc21	38.1*	4.6	0.7	27.4	0.9	9.5
COc1ccc(-c2csc(N(CC3CCCO3)C(=O)c3cccs3)n2)cc1 (stereo not given)	13.4	-0.7	0.1	91.9*	0.1	87.8*
COC(=O)C1=NN(c2ccccc2)C2(S1)SC(C(C)=O)=C(C)N2c1ccccc1 (stereo not given)	20.0	9.1	0.4	58.1*	0.8	23.5
COc1ccccc1S(=O)(=O)Cc1ccc(C(=O)NCCN2CCCC2)o1	15.6	0.0	0.9	6.9	1	3.3
SMILES	PostGolgi ctrl	PostGolgi yeast	CYP2C9 act	CYP2C9 inhib	CYP2C19 act	CYP2C19 inh
CCOC(=O)c1c(C)[nH]c(C)c1C(=O)COC(=O)c1ccc(Cl)c(S(=O)(=O)NCc2ccccc2)c1	23.7	-7.3	0.2	80.0*	0.2	81.5*
Cc1cc(C)n(-c2nc3ccccc3c(=O)n2OC2CCCCC2)n1	13.1	0.5	0.5	52.5*	0.3	68.5*
Cc1csc(NC(=O)Cc2c[nH]c3ccccc23)n1	6.9	-4.8	0.7	28.1	0.6	35.2
CC(C)n1nc(C(=O)OCC(=O)c2c[nH]c3ccccc23)c2ccccc2c1=O	29.1	-2.6	0.8	22.1	0.8	18.4
Cc1onc(-c2ccccc2)c1C(=O)Nc1cccc(C#N)c1	8.2	-7.5	1	-4.4	0.4	55.3*
Cn1nc(-c2ccccc2)c(CSc2ccccc2Cl)c1Cl	3.9	-4.8	0.8	24.2	0.6	36.3
Cc1c(NC(=O)NC(C)N2C(=O)C3C4C=CC(C4)C3C2=O)c(=O)n(-c2ccccc2)n1C (stereo not given)	14.9	5.8	1.2	-18.2	1.2	-15.8
Cc1cccc(N2CCN(C(=O)c3c(C)nn(Cc4ccccc4Cl)c3C)CC2)c1C	37.6*	-3.5	0.7	33.5	1	1.6
O=C(CSc1nnc(CNC(=O)c2c(F)cccc2Cl)o1)c1ccccc1	4.0	0.2	·	·	·	·
COC(=O)c1cc(C(=O)c2ccc(Cl)cc2Cl)cn1C	10.2	-2.4	0.9	14.3	0.4	57.9*
COc1ccc(-c2noc(C(C)n3nc(C)c([N+](=O)[O-])c3C)n2)cc1OC (stereo not given)	7.9	1.7	0.4	59.0*	0.8	24.7
N=c1ncn(CC(O)CO)c2nc(N3CCOCC3)[nH]c12 (stereo not given)	10.2	-4.2	1.1	-11.6	1.1	-9.3
CCOc1cc(N2CCOCC2)c(OCC)cc1NC(=O)c1ccc(=O)n(Cc2ccccc2)n1	·	·	1	4.5	1	-0.5
CCn1c(Cc2ccccc2)nnc1SCC(=O)Nc1nc2ccccc2s1	-3.4	-7.5	0.8	20.9	0.8	22.1
CCC(=O)N1c2ccc(S(=O)(=O)CCC(=O)NCc3ccc4c(c3)OCO4)cc2CC1C (stereo not given)	6.4	11.5	0.6	41.5	0.8	22.8
COc1ccc(-c2nnc(SCC(=O)N3CCCCC3)o2)cc1OC	0.5	-1.6	1	3.6	0.8	16.2
CNC(=O)c1sccc1SCc1ccc(Cl)cc1Cl	21.8	-6.8	0.6	37.9	0.2	75.4*
CCCCS(=O)(=O)Nc1ccc(Cc2ccncc2)cc1	6.1	2.7	0	100.0*	0	100.0*
CCOc1ccc(NC(=O)CSc2nnc(C)n2CCCOC)cc1	8.8	9.1	0.9	9.1	0.7	26.8
CCN(CCCNC(=O)C1CCN(S(=O)(=O)N2CCC3(CC2)OCCO3)CC1)c1ccccc1	8.2	4.5	0.6	37.6	0.5	52.8*
CCC(=O)Nc1cccc(C(=O)OCC(=O)c2ccccc2Cl)c1	1.6	-1.9	3.4*	-236.2	0.7	26.8
